Counter-ions that a name gives are not always drawn. ± gives the standard deviation of the averaged measurements.
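Further: End-point A600 read in BHI broth at 37 °C with 2% DMSO, inhibition computed as (1 − OD with compound plus ceftriaxone ÷ OD with ceftriaxone only) × 100.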

For this experiment, the system named is Listeria monocytogenes 10403S. Kind of experiment: growth inhibition relative to ceftriaxone-alone control; higher = stronger potentiation of ceftriaxone growth inhibition. The note with it: 10 µM; ceftriaxone 1 ug/ml; 12 h.
For the compound `COc1cc(Nc2ncc(-c3ccccc3)o2)cc(OC)c1`, the growth inhibition was 17 ± 3.9%.

Turning to `CN(C[C@@H]1COCCO1)S(=O)(=O)Nc1ccc2ccc3ncc(-c4cnn(C)c4)cc3c(=O)c2c1`, the growth inhibition was -22.01 ± 0.12%.

Turning to `Nc1ncnc2occ(-c3ccc(NC(=O)Nc4cc(C(F)(F)F)ccc4F)cc3)c12`, the growth inhibition is -0.902 ± 0.59%.

With `CC1=C(C(=O)Nc2ccc3[nH]nc(C)c3c2)C(c2ccc(C(F)(F)F)cc2)CC(=O)N1` (stereo not drawn), the growth inhibition was -1.71 ± 13%.

Consider `C[C@@H](Oc1cc(-c2cnn(C3CCNCC3)c2)cnc1N)c1c(Cl)ccc(F)c1Cl`, for which the growth inhibition stood at 94.9 ± 5.1%.

Consider `NS(=O)(=O)c1cccc(Nc2cc(-c3ccc(F)cc3)n[nH]2)c1`, for which the growth inhibition is -5.13 ± 10%.

For the compound `Nc1nc(-c2ccccn2)c(-c2ccc3ncccc3n2)s1`, the growth inhibition was found to be 0.104 ± 3%.

As for `COc1ccc(-c2ccc3c(NC(=O)C4CC4)n[nH]c3n2)cc1`, the growth inhibition is -7.27 ± 8.3%.

Turning to `C[C@@H](Oc1cc(-n2cnc3ccc(OC[C@@H](O)CO)cc32)sc1C(N)=O)c1ccccc1Cl`, the growth inhibition is -3.67 ± 1.5%.

For the compound `COC(=O)Nc1nc2ccc(Sc3ccc(NC(=O)Nc4cc(C(F)(F)F)ccc4F)cc3)cc2[nH]1`, the growth inhibition is -12.7 ± 13%.

As to `CNC(=O)c1cc(Oc2ccc(NC(=O)Nc3ccc(Cl)c(C(F)(F)F)c3)cc2)ccn1` [Sorafenib (Nexavar)], the growth inhibition worked out at 98.7 ± 1.8%.

As for `COc1cc2ncn(-c3cc(OCc4ccccc4C(F)(F)F)c(C(=O)N(C)C)s3)c2cc1OC`, the growth inhibition was -5.41 ± 4.1%.

As to `COc1cccc2cc(-c3nc([C@H]4CC[C@H](C(=O)O)CC4)n4ncnc(N)c34)[nH]c12`, the growth inhibition was found to be 16.8 ± 14%.

With `CCC(=O)N1CCN(c2ccc(-n3c(=O)ccc4cnc5ccc(-c6cnc7ccccc7c6)cc5c43)cc2C(F)(F)F)CC1` [Torin 1], the growth inhibition is -4.1 ± 10%.

`COc1cc2ncnc(Nc3ccc4c(cnn4Cc4ccccc4)c3)c2cc1OC`: the growth inhibition was -12.1 ± 18%.

In the case of `COc1ccc(-c2nn3ncccc3c2-c2ccnc(Nc3ccc(F)c(F)c3)n2)cc1`, the growth inhibition is -0.06 ± 1.5%.

Consider `NC1(c2ccc(-c3nc4ccn5c(=O)[nH]nc5c4cc3-c3ccccc3)cc2)CCC1`, for which the growth inhibition turned out to be 86.41 ± 0.47%.

In the case of `Cn1cc(-c2ccc3nnc(Sc4ccc5ncccc5c4)n3n2)cn1`, the growth inhibition came out at 18 ± 20%.

With `CO[C@H]1C[C@@H]2CC[C@@H](C)[C@@](O)(O2)C(=O)C(=O)N2CCCC[C@H]2C(=O)O[C@H]([C@H](C)C[C@@H]2CC[C@@H](O)[C@H](OC)C2)CC(=O)[C@H](C)/C=C(\C)[C@@H](O)[C@@H](OC)C(=O)[C@H](C)C[C@H](C)/C=C/C=C/C=C/1C` [Rapamycin (Sirolimus)], the growth inhibition was 30.2 ± 26%.

On to `Cc1ccc(C(=O)NC(C)C)cc1-c1ccc(C(=O)NCC2CC2)cc1`, for which the growth inhibition was -1.2 ± 0.17%.

Regarding `COc1ccc2ncn(-c3cc(O[C@H](C)c4ccccc4C(F)(F)F)c(C(N)=O)s3)c2c1`, the growth inhibition worked out at 0.811 ± 11%.

For `COc1ccc(-c2oc3ncnc(N)c3c2-c2ccc(NC(=O)Nc3cc(C(F)(F)F)ccc3F)cc2)cc1`, the growth inhibition is -3.49 ± 7.6%.

Turning to `Oc1cccc(-c2nc(-c3ccccc3)[nH]c2-c2ccncc2)c1`, the growth inhibition is -3.01 ± 1.1%.

With `O=C1NC(=O)C(c2cccc(Cl)c2)=C1Nc1ccc(O)c(Cl)c1`, the growth inhibition was -7.55 ± 15%.

In the case of `CC[C@@H]1C(=O)N(C)c2cnc(Nc3ccc(C(=O)NC4CCN(C)CC4)cc3OC)nc2N1C1CCCC1`, the growth inhibition was 41.8 ± 45%.

For the compound `Cc1ccc(NC(=O)c2ccnc(N3CCCC3)c2)cc1-c1ccc(C(=O)NCC2CC2)cc1`, the growth inhibition is -0.943 ± 1.3%.

On to `CCn1c(-c2nonc2N)nc2c(C#CC(C)(C)O)ncc(OCC3CCNCC3)c21`, for which the growth inhibition was 29.8 ± 9.6%.

`CCn1c(-c2nonc2N)nc2c(C#CC(C)(C)O)ncc(OC[C@H]3CCCNC3)c21`: the growth inhibition turned out to be 98.398 ± 0.078%.

Consider `c1ccc(Nc2ncc(-c3ccccc3)o2)cc1`, for which the growth inhibition was determined as 2.45 ± 0.39%.

Regarding `COc1ccc2cc(-c3c(-c4ccncc4)nc(-c4ccc(S(C)(=O)=O)cc4C)n3C)ccc2c1`, the growth inhibition was -1.1 ± 3.1%.

With `CCCN1CCC(Oc2cc(Nc3nc(Nc4cccc(F)c4C(N)=O)c4cc[nH]c4n3)c(OC)cc2Cl)CC1`, the growth inhibition was -13.1 ± 20%.

Regarding `CCn1cc(-c2ccnc3[nH]c(-c4cccc(CN(C)C)c4)cc23)c(-c2ccc(NC(=O)N(C)C)cc2)n1`, the growth inhibition stood at 26.7 ± 18%.

`Cc1ccc(NC(=O)c2ccc(CN3CCN(C)CC3)cc2)cc1Nc1nccc(-c2cccnc2)n1` [Imatinib Mesylate]: the growth inhibition stood at 29.9 ± 17%.

For `CN(C)c1ccc(-c2nc3ncc(Cl)c(N4CCN(CC(=O)Nc5nccs5)CC4)c3[nH]2)cc1`, the growth inhibition is 15.3 ± 0.56%.

On to `Cc1nnc(-c2cccc(-c3ccc(C(=O)NCC4CC4)cc3)c2)o1`, for which the growth inhibition is 3.5 ± 10%.

For `C=CC(=O)Nc1ccc2ncnc(Nc3ccc(OCc4cccc(F)c4)c(Cl)c3)c2c1`, the growth inhibition is 17.47 ± 0.16%.

With `COc1ccc2c3n(c(=NC(=O)c4cccnc4)nc2c1OC)CCN3`, the growth inhibition is -0.968 ± 4.8%.

Consider `C=CC(=O)N1CCC[C@@H](n2nc(-c3ccc(Oc4ccccc4)cc3)c3c(N)ncnc32)C1`, for which the growth inhibition turned out to be 42.1 ± 24%.

The values are drawn from the supplement of paper PMC5641865, “A screen for kinase inhibitors identifies antimicrobial imidazopyridine aminofurazans as specific inhibitors of the Listeria monocytogenes PASTA kinase PrkA” (The Journal of Biological Chemistry, 2017).
